Read-out in assay [1]: TIMP metallopeptidase inhibitor 2 (TIMP2), TIMP2 (gene 7077)
In words: BSK_KF3CT_TIMP2: BioMAP Diversity Plus: KF3CT Assay for TIMP metallopeptidase inhibitor 2 (TIMP2) Biomarker Activity (AID 2283071). The settings on record: primary human keratinocytes with fibroblasts; actives raise or lower the signal. An outline of the steps:
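Chemicals were dosed onto human skin primary co-cultures of keratinocytes and foreskin fibroblasts, and TIMP-2 was measured by ELISA after 24 hours. Activity in either direction was fitted relative to DMSO.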

Read-out in assay [2]: Transforming growth factor beta 1 (TGFb1), TGFB1 (gene 7040)
In words: BSK_KF3CT_TGFb1: BioMAP Diversity Plus: KF3CT Assay for Transforming growth factor beta 1 (TGFb1) Biomarker Activity (AID 2283072). The following applies: primary human keratinocytes with fibroblasts; actives raise or lower the signal. The gist of the method:
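KF3CT co-culture (keratinocytes + fibroblasts), 24 h exposure → TGF-b1 ELISA → bidirectional fit, DMSO = baseline. Parallel SRB total-protein staining (0.1% SRB, 10% TCA fixation, 560 nm) for cytotoxicity.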

Read-out in assay [3]: C-C motif chemokine 2 (Homo sapiens) (UniProt P13500)
In words: BSK_KF3CT_MCP1: BioMAP Diversity Plus: KF3CT Assay for Monocyte Chemoattractant Protein 1 (MCP1/CCL2) Biomarker Activity (AID 2283073). The following applies: primary human keratinocytes with fibroblasts; actives raise or lower the signal. The gist of the method: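 ELISA readout of MCP-1 after 24 h chemical dosing of a human skin primary co-culture of keratinocytes and foreskin fibroblasts. Activity was fitted in both directions against DMSO.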

Read-out in assay [4]: Matrix Metallopeptidase 9 (MMP9), MMP9 (gene 4318)
As to the kind of experiment: BSK_KF3CT_MMP9: BioMAP Diversity Plus: KF3CT Assay for Matrix Metallopeptidase 9 (MMP9) Biomarker Activity (AID 2283074).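 As to AC50: MMP9 protein level quantified by ELISA in the co-culture.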 The settings on record: primary human keratinocytes with fibroblasts; actives raise or lower the signal. The gist of the method: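 ELISA read-out of MMP-9 at 24 h post-dosing in a co-culture of human skin keratinocytes and foreskin fibroblasts. Gain or loss of signal was fitted in both directions against DMSO.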

Read-out in assay [5]: urokinase plasminogen activator (uPA), PLAU (gene 5328)
In words: BSK_KF3CT_uPA: BioMAP Diversity Plus: KF3CT Assay for urokinase plasminogen activator (uPA) Biomarker Activity (AID 2283075). The settings on record: primary human keratinocytes with fibroblasts; actives raise or lower the signal. An outline of the steps:
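Skin co-culture (keratinocytes + foreskin fibroblasts), human primary; 24 h post-dose; uPA by ELISA; gain/loss fit vs DMSO baseline.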

Read-out in assay [6]: CD40, CD40 (gene 958)
As to the kind of experiment: BSK_LPS_CD40: BioMAP Diversity Plus: LPS Assay for CD40 Biomarker Activity (AID 2283076). The following applies: primary human HUVEC with PBMC; actives raise or lower the signal. An outline of the steps: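 Cells were dosed, incubated 24 h, then assayed for CD40 by ELISA. Gain or loss of signal was analysed relative to DMSO controls. The culture paired human umbilical vein endothelium with peripheral blood mononuclear cells.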

Read-out in assay [7]: E-selectin (Homo sapiens) (UniProt P16581)
As to the kind of experiment: BSK_LPS_Eselectin: BioMAP Diversity Plus: LPS Assay for Eselectin Biomarker Activity (AID 2283077). The following applies: primary human HUVEC with PBMC; actives raise or lower the signal. An outline of the steps: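 Primary human vascular co-culture (endothelium plus PBMC) was dosed with chemical, then E-selectin quantified by ELISA at 24 h. Endpoint values derive from bidirectional curve fitting relative to DMSO.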

Read-out in assay [8]: Interleukin-8 (IL8), CXCL8 (gene 3576)
As to the kind of experiment: BSK_LPS_IL8: BioMAP Diversity Plus: LPS Assay for Interleukin-8 (IL8) Biomarker Activity (AID 2283078). The following applies: primary human HUVEC with PBMC; actives raise or lower the signal. The gist of the method: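 Readout is IL-8 by ELISA, taken 24 h after compounds were added to LPS-stimulated endothelial/PBMC co-cultures. Both increases and decreases relative to DMSO control were scored through bidirectional fitting.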

A short description of assay [9]: BSK_LPS_SRB: Viability Assessment in the BioMAP Diversity Plus: LPS Assay (AID 2283079).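 Also: total protein by sulforhodamine B absorbance as a cytotoxicity measure; measured one day after compound addition.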 The following applies: primary human HUVEC with PBMC. An outline of the steps: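 Readout is SRB absorbance at 560 nm (0.1% stain, TCA-fixed parallel cultures) as a total-protein cytotoxicity measure. Cells: primary human umbilical vein endothelium plus peripheral blood mononuclear cells, 24 h after chemical exposure; DMSO served as baseline.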

Read-out in assay [10]: Interleukin-1 alpha (IL1a), IL1A (gene 3552)
In words: BSK_LPS_IL1a: BioMAP Diversity Plus: LPS Assay for Interleukin-1 alpha (IL1a) Biomarker Activity (AID 2283080). The settings on record: primary human HUVEC with PBMC; actives raise or lower the signal. The gist of the method: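 ELISA read-out of IL-1 alpha from a human primary vascular co-culture (endothelium plus PBMC) under LPS, sampled 24 hours post-dosing. Activity was fitted in both directions relative to DMSO controls.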

Activity calls are given as the source filed them. The calls were made as follows: active = hit-call score of the fitted dose curve at least 0.9, where 1 is the maximum; inactive = score below 0.9.

Chain of E-selectin (Homo sapiens) (P16581 whole entry, looked up): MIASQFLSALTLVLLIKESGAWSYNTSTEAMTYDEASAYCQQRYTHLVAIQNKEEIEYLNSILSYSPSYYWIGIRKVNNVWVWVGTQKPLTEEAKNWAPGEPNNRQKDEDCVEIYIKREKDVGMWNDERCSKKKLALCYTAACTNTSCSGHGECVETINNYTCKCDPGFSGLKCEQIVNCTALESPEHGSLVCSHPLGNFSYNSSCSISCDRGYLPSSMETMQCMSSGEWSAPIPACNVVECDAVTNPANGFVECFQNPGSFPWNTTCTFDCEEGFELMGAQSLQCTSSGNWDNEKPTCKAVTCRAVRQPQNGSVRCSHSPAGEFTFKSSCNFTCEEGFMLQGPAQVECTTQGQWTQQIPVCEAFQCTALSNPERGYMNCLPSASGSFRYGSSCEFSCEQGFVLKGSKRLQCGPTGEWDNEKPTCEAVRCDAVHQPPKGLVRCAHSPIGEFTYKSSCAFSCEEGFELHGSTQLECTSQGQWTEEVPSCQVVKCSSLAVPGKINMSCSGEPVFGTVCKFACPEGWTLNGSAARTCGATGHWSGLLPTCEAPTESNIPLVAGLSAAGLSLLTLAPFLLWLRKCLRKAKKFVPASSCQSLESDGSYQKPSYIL

As for `O=C1NS(=O)(=O)c2ccccc21`, the outcome in [1], in [2], in assay [3], in assay [4], in [5] and in [6] was inactive. Further, the result in assay [7], in assay [8], in [9] and in [10] was inactive.
For `CCCCCCCCCCCCCCC`, the outcome in [1], in assay [2], in [3], in assay [4], in assay [5] and in assay [6] was inactive. The outcome in assay [7], in [8], in assay [9] and in assay [10] was inactive.
Take `CCCCC(CC)C(=O)OCCOCCOCCOCCOC(=O)C(CC)CCCC` (stereo not given): the result in assay [1], in [2], in assay [3], in [4], in [5] and in assay [6] was inactive. Besides, the result in assay [7], in assay [8], in assay [9] and in assay [10] was inactive.
By AC50 is commonly meant the concentration at which the activity in the assay is half-maximal. Regarding `O=C(CCCN1CCC(O)(c2ccc(Cl)cc2)CC1)c1ccc(F)cc1`, the outcome in assay [1], in [2], in assay [3], in assay [4], in assay [5] and in assay [6] was inactive. Also, the result in assay [8], in assay [9] and in assay [10] was inactive. The AC50 in assay [7] was 1.67 µM (active).
Consider `CCCCC(CC)C(=O)O` (stereo not given), for which the result in assay [1], in [2], in assay [3], in [4], in [5] and in [6] was inactive. Further, the result in [7], in [8], in assay [9] and in assay [10] was inactive.
As for `OCCN1CN(CCO)CN(CCO)C1`, the outcome in [1], in [3], in [4], in assay [5] and in assay [9] was inactive. The AC50 was 3.97 µM (active) in assay [2]; 36 µM (active) in assay [6]; 29.9 µM (active) in [7]; 28.2 µM (active) in assay [8]; 31.4 µM (active) in assay [10].
In the case of `C=CC(C)(CCC=C(C)C)OC(C)=O` (stereo not given), the results for the AC50 in assay [1], in assay [4] and in assay [5] were 32 µM (active), 30.4 µM (active) and 31.2 µM (active), respectively. The result in assay [2], in assay [3], in [6], in [7], in assay [8] and in assay [9] was inactive. Moreover, in [10], the result was inactive.
On to `CC(=O)Nc1ccc(O)cc1`, for which the outcome in assay [1], in [2], in [3], in assay [4], in [5] and in assay [6] was inactive. Further, the result in assay [7], in [8], in assay [9] and in assay [10] was inactive.
Turning to `COc1cc(OC)nc(NC(=O)NS(=O)(=O)Nc2ccccc2C(=O)N(C)C)n1`, the result in assay [1], in assay [2], in assay [3], in assay [4], in [5] and in assay [6] was inactive. Besides, the outcome in [7] and in [9] was inactive. In addition, the AC50 in assay [8] is 0.055 µM (active); in assay [10], 0.0637 µM (active).
For the molecule `N=C(N)c1ccc(OCCCCCOc2ccc(C(=N)N)cc2)cc1`, the result in assay [1], in assay [2], in assay [3], in [4], in assay [5] and in assay [6] was inactive. Besides, the result in assay [7] and in assay [9] was inactive. The AC50 was 12.7 µM (active) in assay [8] and 17.5 µM (active) in assay [10].
Take `COc1cccc(O)c1`: the result in assay [1], in assay [2], in [3], in assay [4], in [5] and in assay [6] was inactive. The result in assay [7], in assay [8], in [9] and in [10] was inactive.
Regarding `CC(C)(C)c1ccc(O)c(O)c1`, the result in [1], in assay [2], in assay [3] and in [5] was inactive. Also, the AC50 was 20 µM (active) in assay [4]; 20 µM (active) in assay [6]; 33.4 µM (active) in assay [7]; 30.6 µM (active) in assay [8]; 31.4 µM (active) in assay [9]; 29.3 µM (active) in assay [10].
As for `COC1=CC(=O)C[C@@H](C)[C@]12Oc1c(Cl)c(OC)cc(OC)c1C2=O`, the result in assay [1], in assay [2], in assay [5], in assay [6], in assay [7] and in [8] was inactive. Moreover, the result in assay [9] and in assay [10] was inactive. Also, the half-maximal activity concentration (AC50) is 0.119 µM (active) in assay [3] and 0.572 µM (active) in assay [4].
In the case of `C[C@]12CC[C@@H]3c4ccc(O)cc4CC[C@H]3[C@@H]1C[C@@H](O)[C@@H]2O`, the outcome in assay [1], in [2], in [3], in assay [4], in [5] and in assay [6] was inactive. The result in assay [7], in [8], in assay [9] and in [10] was inactive.

(Values after PubChem BioAssay (EPA / NIEHS).)
